Assay outcomes (PubChem)
A selection: hits, their analogues and other compounds. The true share with any hit is near 6.1%.
D1 agonist: agonists of human D1 dopamine receptor; 1% of 360,000 active; P21728; activation, % at 2 µM; HEK293 T-REx D1 cells, calcium flux, agonist mode; in the data active means activation above about 30%; further: 0% is about no effect
Target sequence (P21728 whole entry, looked up): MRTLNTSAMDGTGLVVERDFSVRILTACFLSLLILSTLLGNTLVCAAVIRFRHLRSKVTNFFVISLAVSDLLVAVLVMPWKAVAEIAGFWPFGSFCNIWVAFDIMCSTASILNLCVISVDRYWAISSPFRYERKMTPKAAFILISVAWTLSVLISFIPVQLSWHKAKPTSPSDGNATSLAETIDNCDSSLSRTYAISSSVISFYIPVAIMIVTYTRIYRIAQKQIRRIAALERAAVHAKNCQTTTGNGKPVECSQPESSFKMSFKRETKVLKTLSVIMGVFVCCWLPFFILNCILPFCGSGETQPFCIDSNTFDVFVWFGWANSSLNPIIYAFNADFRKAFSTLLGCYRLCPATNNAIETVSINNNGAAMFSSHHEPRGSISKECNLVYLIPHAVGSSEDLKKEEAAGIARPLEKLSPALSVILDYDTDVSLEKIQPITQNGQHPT
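Inducible HEK293 T-REx D1 cells, force-coupled to calcium signalling, were plated at 4000 cells/well with tetracycline and held overnight at 30 C. After no-wash calcium dye loading, compound-evoked calcium rise over 180 s flagged agonists.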
D1 PAM: potentiators of human D1 dopamine receptor; P21728; HEK293 TREx D1 cells, calcium flux, dopamine EC20 potentiation; potentiation, % at 10 µM; 0.036% of 360,000 active; AID 504651; in the data active means potentiation above about 30%; further: 0% is about no effect
D1 antagonist: human D1 dopamine receptor antagonism; 3.2% of 360,000 active; P21728; HEK293 TREx D1 cells, calcium flux, dopamine EC80; active compounds read low; activity change, negative = inhibition, % at 10 µM; AID 504652; in the data active means activity change below about -30%; further: on the % scale 0 is the no-effect control and ±100 the full control effect
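Tetracycline-induced HEK293 T-REx cells with force-coupled D1 receptor were loaded with a no-wash calcium dye. Compound was added after a 10 s baseline and read kinetically for 180 s; EC80 dopamine was then added and calcium flux followed another 180 s.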
DRD3 antagonist: antagonists of human D3 dopamine receptor. P35462. AID 652054. 2.5% of 360,000 active. D3R cells, DiscoveRx beta-arrestin luminescence, antagonist mode; active compounds read low. max response, negative = inhibition, %; in the data active means max response below about -50%; inconclusive means no clear call, values can overlap the other calls; further: on the % scale 0 is the no-effect control and ±100 the full control effect
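Cells expressing the human receptor were seeded at 1500 cells/well, incubated overnight at 37 degrees C in 5% CO2, then exposed to library compounds with dopamine controls for 90 minutes at 37 degrees C before luminescent detection.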
D3 ag: D3 dopamine receptor (human) agonism; 0.58% of 410,000 active; P35462; D3R DiscoveRx beta-arrestin cells, luminescence, 90 min; max activation, %; in the data active means max activation above about 30%; further: 0% is about no effect
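Cells at 1500/well, incubated overnight, then treated with pinned compounds (dopamine as control) for 90 min at 37 degrees C. DiscoveRx reagent added for 30 - 60 minutes at room temperature; luminescence read.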
* marks the source's active call; other numbers are inactive results; ? = inconclusive; · = no result given; ! = a repeat was not active.

SMILES	D1 agonist	D1 PAM	D1 antagonist	DRD3 antagonist	D3 ag
O=C(Nc1cc(F)ccc1F)C1CCN(S(=O)(=O)c2cccc3nonc23)CC1	6	-9	-8	-3	-2
COc1ccc(C(CCN2CCCC(C)C2)c2c(OC)cc(OC)c3c(-c4ccccc4)cc(=O)oc23)cc1 (stereo not given)	29	-10	-17	-53*	-56
CCOc1ccc(NC(=O)CN(C)Cc2ccc3c(c2)OCO3)cc1S(=O)(=O)N1CCCC1	0	-6	-35*	-68*	-15
COc1cccc(C(c2sc3nc(-c4ccco4)nn3c2O)N2CCC3(CC2)OCCO3)c1 (stereo not given)	-3	-2	·	·	2
COc1ccccc1C(=O)Nc1ccc(OCc2cc(=O)n3cccc(C)c3n2)cc1	2	3	6	·	0
CS(=O)(=O)N(CC(=O)N1CCCCCC1)Cc1ccc(Cl)cc1	5	-3	-3	-78*	-3
CCOc1ccc(S(=O)(=O)N(C)c2ccc(OCC(=O)NCC3CCCO3)cc2)cc1 (stereo not given)	3	15	14	6	-1
Nc1ccc(S(=O)(=O)N2CCCC2)cc1Cl	1	1	5	0	2
CCCN(CC(=O)Nc1ccccc1C)C(=O)c1ccc(COc2ccccc2)cc1	11	-1	-42*	-19	4
CC(=O)Nc1nc(NC(=O)/C=C/c2ccccc2)n(-c2ccccc2)n1	-1	-8	-23	-72*	-11
COc1ccc(C(CNC(=O)c2oc3ccccc3c2C)N2CCCCC2)cc1 (stereo not given)	0	-3	14	·	-24
CN(Cc1ccccc1)C(=O)c1ncn(Cc2ccccc2)c1C(=O)N(C)Cc1ccccc1	-1	8	·	47	45*
COCC(=O)Nc1cccc(-c2nc3cccnc3s2)c1	1	-3	-3	·	-6
COc1ccc(C)cc1Nc1n[n+](-c2ccccc2)c(-c2ccc(NC(C)=O)cc2)s1	1	-7	-31*	-4	21
CCC(C)(C)NC(=O)c1ccc2c(c1)N(CC(=O)NC1CCCC1)C(=O)C(C)(C)O2	1	-3	7	-62*	-14
CSc1cccc(N2C(=O)N(Cc3ccc([N+](=O)[O-])cc3)c3ccccc3S2(=O)=O)c1	5	-5	-23	·	-2
Cc1csc(Nc2cccc3ccccc23)n1	0	-6	-46*	4	-9
CC(=O)N1c2ccc(S(=O)(=O)NCCC(=O)NCCc3cccc(C)c3)cc2CC1C (stereo not given)	2	-6	-14	-1	2
COc1ccccc1NC(=O)c1nc(S(=O)(=O)Cc2ccccc2)ncc1Cl	4	-8	-38*	-89*	-32
CC1CCN(C(=O)Cn2c(=O)oc3ccccc32)CC1	0	1	-4	0	-4
COc1ccc(NC(=O)c2ccc(CN3CCc4ccccc4C3)cc2)cc1OC	1	-3	0	-64*	-15
COc1ccccc1C(=O)Nc1ccccc1SC(=O)c1ccccc1OC	4	6	-4	-57*	-16
O=C1c2ccccc2C(=O)N1CCCCN(C(=O)c1cc([N+](=O)[O-])ccc1Cl)c1ccc(Cl)cc1	0	1	5	11	2
O=C(COC(=O)CCCNC(=O)c1ccc(Cl)cc1)NCc1ccccc1Cl	77*	-6	-10	-4	1
Cc1cccc(S(=O)Cc2ccc(C(=O)NC3CCCCCC3)o2)c1 (stereo not given)	0	0	-1	·	1
SMILES	D1 agonist	D1 PAM	D1 antagonist	DRD3 antagonist	D3 ag
COc1cccc(C2=NOC(C(=O)Nc3cc(C)nn3-c3ccccc3)C2)c1OC (stereo not given)	6	0	5	-26	-9
CN1CCC(N(C)S(=O)(=O)c2ccc(Cl)cc2)CC1	0	-1	21	9	-15
O=C(O)/C=C/c1ccc(S(=O)(=O)Nc2ccc(C(=O)NCC(=O)O)cc2)cc1	4	-10	-4	0	3
CCc1ccc(NC(=O)CSc2nc(=O)n(Cc3ccco3)c3c2CCC3)cc1	7	-2	·	·	2
Fc1ccccc1N1CCN(Cc2nc(-c3ccccc3)no2)CC1	0	6	-19	?	-10
COc1ccc(NC(=O)COC(=O)c2ncc(Cl)c(Cl)c2Cl)c(OC)c1	0	-2	-41*	2	7
O=S(=O)(c1c(F)cccc1F)C1CCN(S(=O)(=O)c2ccc3c(c2)OCCO3)CC1	4	-3	3	·	·
OCCN1CCN(C2Cc3cc(Cl)ccc3Sc3ccc(Cl)cc32)CC1 (stereo not given) (tested in a mixture with another compound)	12	-28	-86*	-72*	6
O=C(CCN1C(=O)C2C3C=CC(C3)C2C1=O)Nc1nccs1 (stereo not given)	0	-15	-64*	7	3
COc1ccc(NC(=O)CNC(=O)c2nn(-c3ccc(OC)c(Cl)c3)c(=O)c3ccccc23)c(OC)c1	0	-3	2	82	30*
CCCc1ccc(OC(C)c2nc(-c3ccc(-n4cccc4)cc3)no2)cc1 (stereo not given)	7	-2	0	·	-3
Cc1ccc2oc(=O)c3cnn(CC(=O)NCCCOC(C)C)c3c2c1	1	·	1	-84*	2
O=C(COC(=O)c1cccnc1Cl)NC(=O)c1ccc(OC(F)F)cc1	·	·	·	-53*	-9
CC1(Oc2cccc(C#N)c2)CCN(Cc2ccc(-c3ccccn3)cc2)C1 (stereo not given)	·	·	·	-12	-6
Cc1cccc(NS(=O)(=O)c2cccc(C(=O)N3CCCC(C(F)(F)F)C3)c2)c1 (stereo not given)	6	-5	-7	-10	-6
CCN1C(=O)[C@@H]2[C@H](C1=O)[C@@H]1C(=O)Nc3ccccc3C(=O)N1[C@@H]2c1cccc(OC)c1	1	-3	3	23	-4
CCOc1cccc(C(=O)Nc2cccc(-c3nnc(-c4ccccc4)o3)c2)c1	6	-7	0	51	39*
COc1ccc(OC)c(NC(=O)CN2CCC(C(=O)c3ccc(C)cc3)CC2)c1	0	-8	-2	?	-12
CCCCn1c(NC(=O)c2ccccc2Cl)c(C#N)c2nc3ccccc3nc21	17	-10	-39*	?	4
Cc1ccc2[nH]c(=O)c3cc(C(=O)N(C)c4ccc(Br)cc4)sc3c2c1	3	2	24	·	4
COc1ccc(CC2(CO)CCN(C/C=C/c3ccccc3OC)CC2)cc1	0	2	22	-93*	-26
Cc1ccc2nc3c(cc2c1)c(C)nn3-c1ccccc1	2	2	14	24	2
C=C(C)COc1ccc(C2NC(=O)c3ccccc3O2)cc1OCC (stereo not given)	4	-13	-49*	7	21
